Laboratory results reported in PubChem BioAssay (EPA / NIEHS).
More than one record can exist for a structure, and the calls need not agree. Active and inactive are the calls of the source. The calls were made as follows: active = hit-call score of the fitted dose curve at least 0.9, where 1 is the maximum; inactive = score below 0.9.

Tests used:
Conditions in all cases: mRNA level, 48 h; actives raise or lower the signal
[1] = read-out: Cytochrome P450 (CYP24A1), CYP24A1 (gene 1591); assay: LTEA_HepaRG_CYP24A1: Life Technologies and Expression Analysis (LTEA) Assay for Cytochrome P450 (CYP24A1) using HepaRG (AID 2283478)
Outline: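 Differentiated HepaRG cells, pre-cultured 48 h, were exposed in duplicate for 48 h in serum-free induction medium to 8 half-log concentrations (top 100 uM, 0.5% DMSO). CYP24A1 mRNA was quantified by TaqMan qRT-PCR, normalized to ACTB/GAPDH/POLR2A, fitted bidirectionally versus DMSO.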

[2] = read-out: Cytochrome P450 (CYP1A2), CYP1A2 (gene 1544); assay: LTEA_HepaRG_CYP1A2: Life Technologies and Expression Analysis (LTEA) Assay for Cytochrome P450 (CYP1A2) using HepaRG (AID 2283479)
Outline: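 Differentiated human HepaRG cells in serum-free induction medium were exposed in duplicate for 48 h to 8-point half-log concentrations up to 100 uM in 0.5% DMSO. CYP1A2 mRNA measured by qRT-PCR, normalized to ACTB, GAPDH, POLR2A; bidirectional fit vs DMSO.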

[3] = read-out: cysteine-aspartic acid protease (CASP8), CASP8 (gene 841); assay: LTEA_HepaRG_CASP8: Life Technologies and Expression Analysis (LTEA) Assay for cysteine-aspartic acid protease (CASP8) using HepaRG (AID 2283480)
Outline: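 HepaRG, 48 h exposure, duplicate wells; 8 conc, half-log from 100 uM, 0.5% DMSO. Serum-free induction medium. CASP8 mRNA by TaqMan qRT-PCR, norm. ACTB/GAPDH/POLR2A; gain/loss fitted vs DMSO.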

[4] = read-out: Cytochrome P450 (CYP2B6), CYP2B6 (gene 1555); assay: LTEA_HepaRG_CYP2B6: Life Technologies and Expression Analysis (LTEA) Assay for Cytochrome P450 (CYP2B6) using HepaRG (AID 2283481)
Outline: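 Differentiated HepaRG cells, serum-free induction medium, exposed 48 h in duplicate to 8-point half-log concentrations from 100 uM in 0.5% DMSO. CYP2B6 mRNA by qRT-PCR, normalized to ACTB, GAPDH, POLR2A; bidirectional fit versus DMSO.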

[5] = read-out: Cytochrome P450 2C19 (Homo sapiens) (UniProt P33261); assay: LTEA_HepaRG_CYP2C19: Life Technologies and Expression Analysis (LTEA) Assay for CYP2C19 using HepaRG (AID 2283482)
Outline: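 Differentiated human HepaRG cells were exposed for 48 h in serum-free induction medium to 8 concentrations (top 100 uM, half-log steps, 0.5% DMSO). CYP2C19 mRNA was measured by qRT-PCR, normalized to ACTB/GAPDH/POLR2A, and fitted bidirectionally against DMSO.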

CYP2C9 (gene 1559) = assay: LTEA_HepaRG_CYP2C9: Life Technologies and Expression Analysis (LTEA) Assay for CYP2C9 using HepaRG (AID 2283484)
Outline: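 Cells plated 48 h, switched to serum-free induction medium, then treated in duplicate for 48 h at eight concentrations (max 100 uM, 0.5% DMSO). RNA then analysed by qRT-PCR for CYP2C9; curves fitted in both directions relative to DMSO.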

CYP2E1 (gene 1571) = assay: LTEA_HepaRG_CYP2E1: Life Technologies and Expression Analysis (LTEA) Assay for CYP2E1 using HepaRG (AID 2283485)
Outline: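 Human liver line HepaRG, plated 48 h, then serum-free induction medium + chemical x 48 h; 8-pt CRC from 100 uM, half-log, 0.5% DMSO, n=2. Readout: CYP2E1 mRNA qRT-PCR vs ACTB/GAPDH/POLR2A; bidirectional fit vs DMSO.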

CYP4A11 (gene 1579) = assay: LTEA_HepaRG_CYP4A11: Life Technologies and Expression Analysis (LTEA) Assay for CYP4A11 using HepaRG (AID 2283486)
Outline: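 Differentiated HepaRG cells, serum-free induction medium, exposed 48 h in duplicate to 8-point half-log series from 100 uM in 0.5% DMSO. CYP4A11 mRNA measured by qRT-PCR, normalized to ACTB, GAPDH, POLR2A; bidirectional fit versus DMSO.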

[6] = read-out: Cytochrome P450 3A4 (Homo sapiens) (UniProt P08684); assay: LTEA_HepaRG_CYP3A4: Life Technologies and Expression Analysis (LTEA) Assay for CYP3A4 using HepaRG (AID 2283487)
Outline: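 Differentiated HepaRG cells, plated 48 h, then dosed 48 h in serum-free induction medium with 0.5% DMSO, 8 half-log concentrations up to 100 uM, duplicate. CYP3A4 mRNA by qRT-PCR, normalized to ACTB/GAPDH/POLR2A; bidirectional fit versus DMSO.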

CYP2C8 (gene 1558) = assay: LTEA_HepaRG_CYP2C8: Life Technologies and Expression Analysis (LTEA) Assay for CYP2C8 using HepaRG (AID 2283483)
Outline: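 CYP2C8 mRNA induction or loss, by qRT-PCR normalized to ACTB/GAPDH/POLR2A, is read in HepaRG cells after 48 h treatment. Concentrations run from 100 uM down in half-log dilutions, with 0.5% DMSO as vehicle and baseline.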

Chain of Cytochrome P450 3A4 (Homo sapiens) (P08684 whole entry, looked up): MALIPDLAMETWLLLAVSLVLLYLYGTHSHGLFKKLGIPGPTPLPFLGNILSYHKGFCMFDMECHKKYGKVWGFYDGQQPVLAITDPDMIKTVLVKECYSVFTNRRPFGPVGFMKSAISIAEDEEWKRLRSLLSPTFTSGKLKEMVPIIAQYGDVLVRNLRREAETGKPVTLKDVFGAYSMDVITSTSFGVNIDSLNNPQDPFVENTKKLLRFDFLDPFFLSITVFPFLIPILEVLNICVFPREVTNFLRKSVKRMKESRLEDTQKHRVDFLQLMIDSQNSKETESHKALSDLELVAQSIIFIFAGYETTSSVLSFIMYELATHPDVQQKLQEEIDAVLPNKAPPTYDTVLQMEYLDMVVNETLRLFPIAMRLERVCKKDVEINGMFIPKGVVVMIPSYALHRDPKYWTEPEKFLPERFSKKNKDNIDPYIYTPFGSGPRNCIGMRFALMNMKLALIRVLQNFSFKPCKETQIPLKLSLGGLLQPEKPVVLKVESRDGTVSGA
Chain of Cytochrome P450 2C19 (Homo sapiens) (P33261 whole entry, looked up): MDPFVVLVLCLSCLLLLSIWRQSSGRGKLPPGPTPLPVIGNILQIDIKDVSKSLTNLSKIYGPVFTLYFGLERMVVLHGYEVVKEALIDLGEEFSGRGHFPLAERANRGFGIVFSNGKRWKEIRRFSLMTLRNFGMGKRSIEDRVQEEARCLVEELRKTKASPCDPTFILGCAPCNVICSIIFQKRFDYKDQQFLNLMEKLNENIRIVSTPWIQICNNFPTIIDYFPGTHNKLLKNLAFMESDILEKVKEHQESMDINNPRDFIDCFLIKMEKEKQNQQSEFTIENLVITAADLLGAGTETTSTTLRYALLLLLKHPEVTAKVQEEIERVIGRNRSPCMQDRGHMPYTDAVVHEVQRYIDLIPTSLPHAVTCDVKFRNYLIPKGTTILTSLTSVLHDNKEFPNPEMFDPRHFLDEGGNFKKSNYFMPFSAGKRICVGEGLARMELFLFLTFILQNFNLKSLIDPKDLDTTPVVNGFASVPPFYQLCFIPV

Compound | outcome [1] | AC50 [2] | outcome [3] | AC50 [4] | outcome [5] | outcome (CYP2C9 (gene 1559)) | outcome (CYP2E1 (gene 1571)) | outcome (CYP4A11 (gene 1579)) | outcome [6] | AC50 [5] | AC50 (CYP2E1 (gene 1571)) | AC50 (CYP4A11 (gene 1579)) | outcome [2] | outcome [4] | outcome (CYP2C8 (gene 1558)) | AC50 (CYP2C8 (gene 1558)) | AC50 (CYP2C9 (gene 1559)) | AC50 [6]
CC[C@H](C)[C@@H](C(=O)O)n1sc2ccccc2c1=O | inactive | 50 µM (active) | inactive | 10.1 µM (active) | inactive | inactive | inactive | inactive | inactive | – | – | – | – | – | – | – | – | –
CC(C)(C)CC(C)(C)c1ccc(O)c(-n2nc3ccccc3n2)c1 | inactive | 31.3 µM (active) | inactive | 13.1 µM (active) | – | inactive | – | – | – | 12.7 µM (active) | 58.2 µM (active) | 50 µM (active) | – | – | – | – | – | –
COCC(C)O (stereo not given) | inactive | – | inactive | – | inactive | inactive | inactive | inactive | inactive | – | – | – | inactive | inactive | – | – | – | –
O=[N+]([O-])c1ccc(O)cc1 | inactive | – | inactive | 19.9 µM (active) | inactive | inactive | inactive | inactive | inactive | – | – | – | inactive | inactive | inactive | – | – | –
CC(=O)CC(C)(C)O | inactive | – | inactive | – | inactive | inactive | inactive | inactive | inactive | – | – | – | – | inactive | inactive | – | – | –
CC(O)CO (stereo not given) | inactive | – | inactive | – | inactive | inactive | inactive | inactive | inactive | – | – | – | inactive | inactive | inactive | – | – | –
c1ccc2cc3c(ccc4ccccc43)cc2c1 | inactive | – | inactive | 9.39 µM (active) | – | – | – | – | – | 15.2 µM (active) | 22.3 µM (active) | 32.8 µM (active) | – | – | – | 13.7 µM (active) | 11.8 µM (active) | 3.99 µM (active)
Oc1cccc(O)c1 | inactive | – | inactive | – | inactive | inactive | inactive | inactive | inactive | – | – | – | inactive | inactive | – | – | – | –
C#C[C@]1(O)CC[C@H]2[C@@H]3CCC4=CC(=O)CC[C@@H]4[C@H]3CC[C@@]21C | inactive | – | inactive | 9.72 µM (active) | – | – | – | – | – | 9.92 µM (active) | 0.124 µM (active) | 0.0465 µM (active) | inactive | – | – | – | – | –
CCOC(=O)CC(O)(CC(=O)OCC)C(=O)OCC | inactive | – | inactive | – | inactive | inactive | inactive | inactive | inactive | – | – | – | inactive | inactive | – | – | – | –
CCCCCCC(=O)O | inactive | 50 µM (active) | inactive | – | inactive | inactive | inactive | inactive | inactive | – | – | – | – | inactive | – | – | – | –
CCCCCCCCCCCCc1ccccc1S(=O)(=O)O | inactive | 84.6 µM (active) | inactive | 84.5 µM (active) | – | – | – | – | – | 87.3 µM (active) | 78.3 µM (active) | 80.7 µM (active) | – | – | – | – | 83.3 µM (active) | 89.6 µM (active)
O=C(OCCOCCOC(=O)c1ccccc1)c1ccccc1 | inactive | 68.9 µM (active) | inactive | – | inactive | inactive | inactive | inactive | inactive | – | – | – | – | inactive | – | – | – | –
CCCCC(CC)COC(=O)CCCCC(=O)OCC(CC)CCCC (stereo not given) | inactive | – | inactive | – | inactive | inactive | inactive | inactive | inactive | – | – | – | inactive | inactive | – | – | – | –
OCCC(F)(F)C(F)(F)C(F)(F)C(F)(F)C(F)(F)C(F)(F)F | inactive | – | inactive | – | inactive | inactive | inactive | inactive | inactive | – | – | – | inactive | inactive | – | – | – | –
